Sampled rows, rich in hits. Any-hit rate of the full collection: about 19%.
IL-1B inflam inh: inhibitors of inflammasome signaling (IL-1 beta secretion). activity change, % at 57.5 µM. THP-1 LPS/ATP IL-1B secretion, AlphaLISA, 16 h; hits give low values. actives 4.7% (n = 360,000). AID 743279; in the data active = activity change below about -50%; inconclusive = mostly about -30% to -49%
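THP-1 cells pretreated 1 hr with compounds (up to 57.5 uM final), then stimulated with LPS (250 ng/mL final) plus ATP (1.25 mM final); secreted IL-1B measured by AlphaLISA after 16 hr, decreased signal indicating inhibition.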
DT40 TDP1 CPT: growth inhibition of DT40 Tdp1-/-;hTDP1 cells with camptothecin (screen for TDP1 inhibitors). AID 686979. actives 12% (n = 420,000). Potency, µM (series often up to 46.2 µM), for inactives: top-dose activity change, negative = growth inhibition, usual class: inhibitors. chicken DT40 Tdp1-/-;hTDP1 cells + 20 nM CPT, ATP luminescence, 48 h; also: potency is read from the fitted curve at half-maximal effect; nearly all actives have a fitted effect of over 55% in size
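Cell growth measured by CellTiter-Glo luminescence after a minimum 48 h, 37 C compound exposure with 20 nM CPT in Tdp1-knockout DT40 cells stably expressing hTDP1, seeded 400/well; qHTS titration format.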
HT1080-NT tox: kills 2HG-producing HT-1080-NT fibrosarcoma cells; HT-1080-NT fibrosarcoma viability, CellTiter-Glo ATP luminescence, 48 h; Potency, µM (top dose mostly 46.1 µM), inactives show at the highest dose activity, negative = less viability, most hits filed as cytotoxic; actives 1.6% (n = 360,000);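 also: NT is the 2HG producing partner of a matched IDH1 knockdown line; potency is read from the fitted curve at half-maximal effect; 0% = DMSO-treated cells and -100% = media-only wells without cells; nearly all actives have a fitted effect of over 55% in size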
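HT-1080-NT; 750 cells/well; 5% FBS RPMI; 48 h compound, 37 degrees C; CellTiter-Glo luminescence; curve fitting and curve-class assignment.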
DT40 TDP1 no CPT: qHTS for Inhibitors of human tyrosyl-DNA phosphodiesterase 1 (TDP1): qHTS in cells in absence of CPT | actives 15% (n = 420,000) | DT40 Tdp1-/- hTDP1 cells, no CPT, ATP luminescence, 48 h | AID 686978, 2013 | Potency, µM (top dose mostly 46.2 µM), inactives show at the highest dose activity change, negative = growth inhibition, actives largely listed as inhibitors; also: potency is read from the fitted curve at half-maximal effect; nearly all actives have a fitted effect of over 55% in size
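Seeded 400 DT40-hTDP1 cells/well (vehicle DMSO, no 20 nM CPT); pinned compounds; ≥48 hr at 37 °C; CellTiter-Glo luminescence as viability measure.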
HT1080 IDH1KD tx: HT-1080 IDH1 knockdown cell toxicity (counter line) | Potency, µM (series often up to 46.1 µM), inactives show at the highest dose activity, negative = toxicity, usual class: cytotoxic | HT-1080 IDH1 knockdown viability, ATP luminescence, 48 h | actives 2% (n = 360,000) | AID 686971;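 also: potency is read from the fitted curve at half-maximal effect; 0% = DMSO wells and -100% = cell-free medium wells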
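HT-1080-IDH1KD cells (IDH1 knocked down), 750/well in RPMI with 5% FBS, treated with compound 48 h at 37 degrees C. Viability by CellTiter-Glo luminescence, normalised to DMSO and no-cell wells; concentration-response curves classed.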
The depositor's hits bear a star; ! = a repeat was not active. Unless noted, calls follow the shape of the dose curve; as a rule, active = well fitted curve in the direction sought with a large enough effect; inconclusive = small, poorly fitted or top-dose-only effect, or another doubt; inactive = no such curve, though single readings can be large; an effect the other way counts as inactive or inconclusive. Unless noted, % is scaled to controls: 0 for no effect and ±100 for the full control effect.

How did CCOC(=O)c1c(C)[nH]c(CCC(=O)Nc2c(C)cccc2CC)c1C do in these assays?
DT40 TDP1 CPT: inconclusive; DT40 TDP1 no CPT: 16µM*

Results for C=CCN(CC=C)C(=O)c1cccc(S(=O)(=O)N2c3ccccc3CC2C)c1 (centres undefined) ?
IL-1B inflam inh: 27; DT40 TDP1 CPT: 16µM*; HT1080-NT tox: -2%; DT40 TDP1 no CPT: 16µM*; HT1080 IDH1KD tx: -13%

How did O=C(NCCc1c[nH]c2ccccc12)C(=O)Nc1ccccc1 do in these assays?
IL-1B inflam inh: 2; DT40 TDP1 CPT: -25%; HT1080-NT tox: -8%; DT40 TDP1 no CPT: inconclusive; HT1080 IDH1KD tx: inconclusive

How did Cc1noc(C)c1S(=O)(=O)Nc1ccc(C#N)cc1 do in these assays?
IL-1B inflam inh: 19; DT40 TDP1 CPT: -3%; HT1080-NT tox: 0%; DT40 TDP1 no CPT: 8%; HT1080 IDH1KD tx: 6%

Results for Cc1cc(C)c2nc(N(CCN(C)C)C(=O)c3ccc4ccccc4c3)sc2c1 ?
IL-1B inflam inh: 0; DT40 TDP1 CPT: 16µM*; HT1080-NT tox: inconclusive; DT40 TDP1 no CPT: 13µM*; HT1080 IDH1KD tx: inconclusive

Results for CC1CCN(S(=O)(=O)c2ccc(NC(=O)CN3CCCCCC3)cc2)CC1 ?
IL-1B inflam inh: -50*; DT40 TDP1 CPT: inconclusive; HT1080-NT tox: -17%; DT40 TDP1 no CPT: inconclusive; HT1080 IDH1KD tx: inconclusive

How did O=C(NNC(=O)C1CCC1)c1ccc(Br)cc1 do in these assays?
IL-1B inflam inh: -11; DT40 TDP1 CPT: 10%; HT1080-NT tox: 28%; DT40 TDP1 no CPT: -1%; HT1080 IDH1KD tx: 14%

How did CC(C)CCNC(=O)NC(=O)COC(=O)CNC(=O)C1CCCCC1 do in these assays?
IL-1B inflam inh: 47; DT40 TDP1 CPT: inconclusive; HT1080-NT tox: 17%; DT40 TDP1 no CPT: -4%; HT1080 IDH1KD tx: 11%

How did CSc1ccccc1NC(=S)N/N=C/c1cccn1Cc1cccc(C)c1 do in these assays?
IL-1B inflam inh: 46; DT40 TDP1 CPT: 7%; HT1080-NT tox: inconclusive; DT40 TDP1 no CPT: 10%; HT1080 IDH1KD tx: 24%

What do the screens show for `COc1ccc(/C=C2\Oc3cc(OCC(=O)N4CCC[C@H]4CO)ccc3C2=O)c(OC)c1`?
IL-1B inflam inh: -22; DT40 TDP1 CPT: 23µM*; HT1080-NT tox: -10%; DT40 TDP1 no CPT: inconclusive; HT1080 IDH1KD tx: -1%

Results for COc1ccc(CC(=O)Nc2ccc(S(=O)(=O)N3CCN(C)CC3)cc2)cc1 ?
IL-1B inflam inh: -21; DT40 TDP1 CPT: -4%; HT1080-NT tox: 3%; DT40 TDP1 no CPT: -22%; HT1080 IDH1KD tx: -5%

What do the screens show for `Cc1nc(SCC(=O)NCCc2ccc(Cl)cc2)nc(C)c1C`?
IL-1B inflam inh: -1; DT40 TDP1 CPT: 0%; HT1080-NT tox: 2%; DT40 TDP1 no CPT: 0%; HT1080 IDH1KD tx: 0%

How did Cc1ccc2c(c1)[C@@H]1[C@H](CO2)[C@H](c2ccccc2)[C@]2(C)C(=O)N[C@H](C)C(=O)N12 do in these assays?
IL-1B inflam inh: 17; DT40 TDP1 CPT: inconclusive; HT1080-NT tox: 1%; DT40 TDP1 no CPT: inconclusive; HT1080 IDH1KD tx: 7%

Results for Cc1ccc(Nc2ccc(N3CCN(C(=O)c4cccc([N+](=O)[O-])c4)CC3)nn2)cc1 ?
DT40 TDP1 CPT: inconclusive; DT40 TDP1 no CPT: 16µM*

How did CCc1cccc(NC(=O)CN(C)S(=O)(=O)c2ccc3c(c2)CCCN3C(C)=O)c1 do in these assays?
DT40 TDP1 CPT: 21µM*; DT40 TDP1 no CPT: inconclusive

What do the screens show for `Cc1ccc(NC(=O)c2nc(S(C)(=O)=O)ncc2N(Cc2ccco2)Cc2ccco2)cc1`?
DT40 TDP1 CPT: 8.2µM*; DT40 TDP1 no CPT: 12µM*
